Data as given in PubChem BioAssay AID488969 (Vanderbilt High Throughput Screening Facility, 2010).
In all, about 110,000 compounds were measured (“z-score”: median about -0.1, highest 2% from about 2 on). What follows is part of a selection rich in the highest values, with near analogues and random picks from the rest. Calls of active or inactive are those of the source.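 The calls were made as follows: active = z-score in the third read window above 3 or below -3; inactive = the rest.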

target: Metabotropic glutamate receptor 8 (Rattus norvegicus) (UniProt P70579); assay: rat mGluR8 modulators via GIRK flux, primary screen, cell-based, thallium flux, HTS (AID 488969); details: HEK293 rat mGluR8, GIRK (G protein-gated inwardly rectifying potassium channel) thallium flux, FluoZin2; at 10 µM; stronger effect = higher value; submaximal glutamate (EC20) added with thallium
Sequence (P70579 whole entry, looked up): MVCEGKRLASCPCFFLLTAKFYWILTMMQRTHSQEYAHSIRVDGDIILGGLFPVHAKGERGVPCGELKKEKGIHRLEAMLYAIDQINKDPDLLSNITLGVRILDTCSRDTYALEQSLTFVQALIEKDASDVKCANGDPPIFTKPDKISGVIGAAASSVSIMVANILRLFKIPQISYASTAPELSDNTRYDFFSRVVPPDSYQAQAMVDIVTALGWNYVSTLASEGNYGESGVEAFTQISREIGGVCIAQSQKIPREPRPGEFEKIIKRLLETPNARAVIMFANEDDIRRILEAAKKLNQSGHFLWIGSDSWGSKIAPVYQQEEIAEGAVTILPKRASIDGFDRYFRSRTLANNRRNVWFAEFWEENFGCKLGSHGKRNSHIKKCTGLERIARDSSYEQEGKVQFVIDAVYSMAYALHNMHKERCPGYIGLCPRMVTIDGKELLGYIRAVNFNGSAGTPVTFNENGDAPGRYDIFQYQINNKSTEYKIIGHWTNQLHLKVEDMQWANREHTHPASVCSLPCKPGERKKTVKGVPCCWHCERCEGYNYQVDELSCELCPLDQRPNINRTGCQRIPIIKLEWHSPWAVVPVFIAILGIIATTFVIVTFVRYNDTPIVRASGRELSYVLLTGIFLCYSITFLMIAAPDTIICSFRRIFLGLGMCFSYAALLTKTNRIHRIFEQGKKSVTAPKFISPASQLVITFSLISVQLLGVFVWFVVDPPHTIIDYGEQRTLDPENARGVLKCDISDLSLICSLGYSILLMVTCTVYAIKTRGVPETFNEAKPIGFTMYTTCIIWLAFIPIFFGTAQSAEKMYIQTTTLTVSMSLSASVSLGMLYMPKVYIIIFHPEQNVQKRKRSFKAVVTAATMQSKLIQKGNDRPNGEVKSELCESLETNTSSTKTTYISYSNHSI

SMILES | z-score
CC(C)OC(=O)CSc1nnc(SCc2cccc3ccccc23)s1 | -0.157
CCOC(=O)C1=C(CC)Nc2ccccc2N=C1NC(=O)Nc1ccccc1OC | 0.249
O=C(NC1CCCCC1)c1ccccc1-c1ccccc1 | -0.176
Cc1ccsc1C(=O)NNC(=O)Nc1ccc(Cl)c(Cl)c1 | -0.13
CCCN(CCC)CCCNC(=O)c1cc2c(=O)n(C)c3ccccc3c2n1C | 4 (active)
COC(=O)n1c(=S)oc2cc(Cl)ccc21 | 2.15
CCCCc1nnc(NC(=O)CCSc2ccccc2)s1 | 0.0449
COc1cc(CNc2ccc(CNc3ncn[nH]3)cc2)ccc1OCc1ccccc1 | -0.026
CSc1nc2cc(Cl)ccc2s1 | -0.233
CN(C)S(=O)(=O)N1CCN(S(=O)(=O)c2ccccc2)CC1 | -0.177
Cn1ccc(C(=O)N2CCCc3ccccc32)n1 | -0.0997
Cc1cccc(C)c1NC(=S)NC(=O)CCc1ccccc1 | 1.73
CCc1ccc(-c2nc(CN3CCC(C(=O)NCCN(CC)c4ccccc4)CC3)c(C)o2)cc1 | 1.17
Cc1[nH]n(-c2ccccc2)c(=O)c1-c1cccc(Cl)c1 | 0.257
CNC(=S)N1CCN(c2ccc([N+](=O)[O-])cc2)CC1 | -0.188
Cc1nnc(NC(=O)CCC(=O)NCc2cccs2)s1 | -0.0957
COc1cccc(NS(=O)(=O)c2ccc(NC(C)=O)cc2)c1 | -0.261
COc1ccccc1NC(=O)CS(=O)(=O)c1cccc2nsnc12 | 1.99
CC1(C)CC(c2nc(-c3ccc(Cl)cc3)cs2)CCS1 (stereo not drawn) | 0.117
CC1(C)CC(=O)c2sc(NC(=O)CN3CCOCC3)nc2C1 | 0.431
COc1cccc(C2=NOC(C(=O)Nc3cccc(C(C)=O)c3)C2)c1OC (stereo not drawn) | 0.301
Cn1c(C(=O)NCCN2CCc3ccccc3C2)cc2c(=O)n(C)c3ccccc3c21 | 2.7

SMILES | z-score
COc1ccc2c(Cl)c(C(=O)NCCCn3ccnc3)sc2c1 | -0.0695
Cc1nn(C)cc1CNC(=O)Nc1ccc(Cl)c(Cl)c1 | 2.06
CC(C)CC(C(=O)Nc1oc(-c2ccccc2)c(-c2ccccc2)c1C#N)N1C(=O)c2ccccc2C1=O (stereo not drawn) | -0.151
CCCC(=O)Nc1ccc(C(=O)N/N=C2\CC(=O)CC(C)(C)C2)cc1 | -0.113
CCCCNC(=S)NC(=O)c1ccc([N+](=O)[O-])cc1 | 7.01 (active)
COc1ccc(N/N=C(/C(N)=O)C2=NC(C)(C)Cc3ccccc32)cc1 | -0.381
COc1ccc(-c2nnc(Nc3nc4c(OC)cccc4s3)o2)cc1 | 17.1 (active)
CCOC(=O)c1c(NC(=O)COc2cccc3c2CCN(CC)C3=O)sc2c1CCC2 | -0.925
Cc1cc(C(=O)Nc2ccc(S(=O)(=O)Nc3onc(C)c3C)cc2)c(C)o1 | 0.0164
O=C(NNc1nc2ccccc2s1)c1ccc(F)cc1 | 0.186
CCOC(=O)Cc1csc(NC(=S)NC(=O)c2ccc([N+](=O)[O-])cc2)n1 | 1.72
Cc1cccc(OC(C)C(=O)N2CCCc3ccccc32)c1 (stereo not drawn) | -0.141
C=C(C)C1CC=C(C)/C(=N/NC(=O)COc2cccc3ccccc23)C1 (stereo not drawn) | 0.0808
COc1ccc(N=C2C(=Nc3ccc(OC)cc3)N(c3ccc(OC)cc3)C(=S)N2C)cc1 | -0.0804
Cc1cc(C)cc(NC(=O)Cn2cc3c(n2)CCCCC3)c1 | 5.95 (active)
CN1C(=O)/C(=C/c2ccc3c(c2)OCO3)N=C1c1ccccc1 | 0.393
CCCCn1c(SCC(=O)/C(C#N)=C(\C)N)nc2ccccc2c1=O | 5.63 (active)
Cc1ccc(CNC(=S)Nc2ccc(C)c([N+](=O)[O-])c2)cc1 | 0.255
Cc1c(N2C(=O)CS/C2=N\N=C\c2ccccc2O)c(=O)n(-c2ccccc2)n1C | 3.28 (active)
CN(C(=O)c1ccc2c(c1)C(=O)N(CCC1=CCCCC1)C2=O)C1CCCCC1 | 0.422
Cc1c(C#N)c2ncn(CC#N)c(=O)c2n1-c1ccccc1 | 3.28 (active)
Cc1nnc(SCC(=O)Nc2ccccc2N2CCOCC2)s1 | -0.0127

SMILES | z-score
Cn1c(=O)cc(SCC(=O)NCCC2=CCCCC2)c2ccc(Cl)cc21 | -0.0516
N#Cc1c(N)nc2c3c(sc(=N)c2c1N)NC(=O)CC3c1ccccc1 (stereo not drawn) | -0.0395
CCCCC(=O)NC(=S)NNC(=O)CC#N | -0.265
O=C(CC(=O)c1ccccc1O)c1cccc(F)c1 | 3.63 (active)
CSc1nc(N2CCCC2)c2c(c1C#N)CC(C)(C)OC2 | -0.933
CC1=CC(=Nc2c(C)n(C)n(-c3ccccc3)c2=O)C=C(C)C1=O | 0.433
Cc1cccc(NC(=O)COc2ccc(Br)cc2)n1 | -0.0989
CCOC(=O)C1CCc2sc(N)c(C#N)c21 (stereo not drawn) | 2.38
CCOC(=O)c1ccc(NC(=O)COC(=O)Cc2csc(-c3ccccc3)n2)cc1 | -0.252
O=C(NC(=S)NCCN1CCOCC1)c1ccccc1Cl | -0.177
CCOc1ccc(OCC)c(NC(=O)c2[nH]c(C)c(C(C)=O)c2C)c1 | 0.862
Cc1ccc(S(=O)(=O)NC(CC(=O)N2CCc3ccccc32)c2ccco2)cc1 (stereo not drawn) | -0.465
Cc1ccc(Nc2c([N+](=O)[O-])cc(C(=O)N3CC(=O)Nc4ccccc43)cc2[N+](=O)[O-])c(C)c1 | -0.162
CN=c1scc(C)n1/N=C/c1ccc(O)cc1O | 0.0453
CC(C)(C)C(=O)Nc1cccc(C(=O)c2cccc(NC(=O)C(C)(C)C)c2)c1 | -0.249
CC(C)C(=O)Nc1ccccc1C(=O)OCC(=O)c1ccc2c(c1)OCCO2 | -0.424
Cc1cc(Oc2ccc(C)c(Cl)c2)nc(SCC(=O)c2ccccc2)n1 | -0.36
CCOC(=O)N1CCN(Cc2nc3c(c(=O)n(C)c(=O)n3C)n2Cc2ccccc2C)CC1 | -0.27
CCNC(=O)COc1ccc(Br)cc1Cl | 0.307
CCn1nc2cc(C(=O)NCCc3cccs3)ccc2c1OC | -0.218
CC1CCc2sc(C(=O)N/N=C/C3CCCCC3)cc2C1 (stereo not drawn) | -0.764
CNC(=S)NNC(=O)COc1ccccc1C | -0.0807

SMILES | z-score
C=C(C)C1CC=C(C)/C(=N\NC(=O)CCc2ccccc2)C1 (stereo not drawn) | -0.339
O=C(COc1ccc(OCc2ccccc2)cc1)NC1CCOC1=O (stereo not drawn) | -0.0067
CSc1ccccc1NC(=O)COc1ccc(Cl)cc1Cl | -0.15
NNC(=O)c1nnn(-c2nonc2N)c1-c1cccs1 | -0.0988
Oc1c(N=Nc2ccccn2)ccc2ccccc12 | 13.6 (active)
Cc1cc(NC(=O)CSc2nc3ccccc3n2CC(=O)N2CCCCC2)no1 | 0.0584
Cc1c(CCOC(=O)CC23CC4CC(CC(C4)C2)C3)sc[n+]1Cc1ccccc1 | 0.256
COc1ccc(S(=O)(=O)CCc2nnc(NC(=O)c3cccs3)s2)cc1 | -0.075
Cc1ccc(CC(=O)N2CCN(c3cccc(C(F)(F)F)c3)CC2)cc1 | 6.97 (active)
CCOC(=O)c1cnn2c(C)cc(-c3ccc(F)cc3)nc12 | -0.151
C=CCn1c(SCc2c(F)c(F)c(F)c(F)c2F)nc(O)cc1=O | -0.151
CC1CC1C(=O)NCCc1ccc(Cl)cc1 (stereo not drawn) | 1.05
O=C(NC(=S)NNC(=O)c1ccccc1[N+](=O)[O-])c1ccccc1 | -0.00864
CN(CCOC(=O)C1c2ccccc2Oc2ccccc21)C(C)(C)C | 0.442
CN1C(=O)c2ccc(NC(=O)c3ccc(N4CCCCC4)c([N+](=O)[O-])c3)cc2C1=O | -0.139
CCC(C)C(=O)Nc1nc(C)c(-c2csc(Nc3ccccc3OC)n2)s1 (stereo not drawn) | -0.407
Cn1c(=O)c2cc(S(=O)(=O)N3CCOCC3)ccc2n(C)c1=O | 0.139
COC(=O)Nc1ccc([N+](=O)[O-])cc1OC | -0.117
S=C(Nc1ccccc1)c1nc2ccccc2s1 | 2.64
Cc1ccc(C(=O)Nc2nnc(-c3ccco3)o2)cc1C | 0.973
NC(=O)CSc1ncnc2c1cnn2Cc1ccccc1 | 4.34 (active)
Cc1cccc(C(=O)NC(=S)NNC(=O)c2ccc(Cl)cc2)c1 | 6.22 (active)

SMILES | z-score
Cc1cc(C)c2oc(-c3ccc(C)c(NC(=S)NC(=O)/C=C/c4ccco4)c3)nc2c1 | -0.0423
COc1cccc(N(CC(=O)N/N=C(\C)c2cccs2)S(C)(=O)=O)c1 | -0.154
COc1ccc(C2c3ccc4ccccc4c3Oc3ncn(CCN4CCOCC4)c(=N)c32)cc1 (stereo not drawn) | 4.1 (active)
COc1ccc(NC2=NC(=S)N(c3ccc(C)cc3)C23CCCCC3)cc1 | 0.796
Cc1[nH]n2c(=O)cc(-c3ccc([N+](=O)[O-])cc3)nc2c1-c1ccccc1 | -1.93
O=C(COC(=O)C1=Cc2ccccc2OC1)NC1CCCC1 | -0.184
COc1ccc(S(=O)(=O)n2nc(-c3ccc(Cl)cc3)cc2N)cc1OC | -0.0966
Cc1nc(NC(=O)c2ccc(Cl)cc2)sc1-c1csc(Nc2cccc(F)c2)n1 | -0.184
COc1ccccc1/C=N/NC(=O)CC(=O)NCc1cccnc1 | -0.2
O=C(CNc1ccccc1)N/N=C/c1ccc2c(c1)OCO2 | -0.247
NC(=O)SCC(=O)Nc1cccc(Cl)c1 | 2.86
O=C(NC(=S)N1CCN(Cc2ccc3c(c2)OCO3)CC1)c1ccc(Cl)cc1 | 15.2 (active)
Cc1onc(-c2ccccc2)c1C(=O)NCCc1ccc(Cl)cc1 | 0.00877
O=c1[nH]c2cc3c(cc2cc1C(c1nnnn1C1CCCCC1)N1CCSCC1)OCCO3 (stereo not drawn) | 0.278
O=C(O)c1ccccc1NC(=S)NC(NC(=O)c1ccccc1[N+](=O)[O-])C(Cl)(Cl)Cl (stereo not drawn) | -0.103
CCOC(=O)c1cn2nc(-c3ccc(OCC)cc3)cc2nc1C1CCN(C(=O)OC(C)(C)C)CC1 | -0.13
O=C(NC(C(=O)O)c1ccccc1)c1ccccc1 (stereo not drawn) | 0.488
Cc1cccc(/C=C2\CS/C(=C\c3cccc(C)c3)C2=O)c1 | -0.0758
Cn1nnc(NC(=O)c2ccco2)n1 | 0.813
Cc1ccccc1OCC(=O)NNC(=S)NC(=O)c1ccco1 | 8.07 (active)
